# Experimental data as given in the supplement of paper PMC10338343.
# ± gives the standard deviation.
# Test system: MILI (PIWIL2) piRISC loaded with L1MC piRNA (26 nt)
# Test: pre-steady-state target cleavage rate (min^-1); guide: L1MC piRNA 5'p-UAACUAAAUACUAUGCAAGCUGUAGG; MIWI and MILI are mouse PIWI proteins and EfPiwi is from a freshwater sponge; tags in brackets are library labels; higher = faster piRNA-guided slicing of the target
# Settings: auxiliary factor: 500 nM mouse GTSF1
# Procedure: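 Cleave-'n-Seq: a library of target RNAs (target site embedded in constant flanks, ACAGCATTCCGCGTTAGTGATATCCG... 5' flank; DNA-blocked outside the site) at 0.1 nM was incubated with 1 nM active mouse MILI or MIWI piRISC (synthetic 5'-monophosphorylated piRNA guide) with or without 500 nM mouse GTSF1 at 33 °C for 1 min to 16 h. Uncleaved targets were sequenced and normalised to non-target controls, and the pooled three trials were fitted to a burst-and-steady-state model to give the pre-steady-state cleavage rate (min^-1; k3 is constrained to at most 1e-4). Sequence is the target site only; target names encode pairing extent (gX:gY) and contiguous / 1-mismatch / 2-mismatch / bulge geometry. Fits with R² ≤ 0 are excluded.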
row,Sequence,pre-steady-state target cleavage rate
1,UCCUGGUACAGGAAGCAUAGUAUUUAGUUA,0.223 ± 0.025
2,UCCUGGAACAGCUAGCAAAGUAUUUAGUUA,0.11 ± 0.013
3,UCCUGCUACAGUUUGCAUAGUAUUUAGUUA,0.296 ± 0.015
4,UCCUGGAAACAGCUUGCAUAGUAUUUAGUUA,0.347 ± 0.019
5,UCCUGGUUCAGCUUGCAUAGUAUUUACAAA,0.0698 ± 0.021
6,UCCUGCAACAGCUUGCAUAGUAUUUACUUA,0.122 ± 0.012
7,UCCUGGAUGAGCUUGCAUAGUAUUUAGUA,0.223 ± 0.025
8,UCCUGGAUCAGCUUGCAUUGUAUUUAGUUA,0.179 ± 0.013
9,UCCUCCUACAGCUUGGAUAGUAUUUACUUA,0.0993 ± 0.024
10,UCCUCCAACAGCUUGCAUAGUAUUUACAAA,0.113 ± 0.022
11,UCCUGGAUGUGCUCUGCAUAGUAUUUAGUUA,0.137 ± 0.015
12,UCCUGGAUCAGCCUGCAUAGUAUUUAGUUA,0.244 ± 0.026
13,UCCUGCUACAGCUUGCAUAGUAUUAGUUA,0.222 ± 0.026
14,UCCUGGAUCAGCUUGCAUAGUAUAUAGUAA,0.189 ± 0.019
15,UCCUCCUACAGUUGCAUAGUAUUUAGUUA,0.255 ± 0.014
16,UCCUGGAUGACGAUGCAUAGUAUUUAGUUA,0.0949 ± 0.013
17,UCCUGCUUCAGCUUGCUUAGUAUUUAGUUA,0.287 ± 0.011
18,UCCUGGAUGUCGAUGGCAUAGUAUUUAGUUA,0.0677 ± 0.014
19,UCCUGGAUGAGUCUUGCAUAGUAUUUAGUUA,0.105 ± 0.016
20,UCCUGGAUGUGCUUGCAUAGUAUUUUCUUA,0.00861 ± 0.005
21,UCCUGGAUGUGCAUGCAUAGUAAUUAGUUA,0.0501 ± 0.008
22,UCCUGCUACAGCUUGCAUUGUAUUUACUUA,0.12 ± 0.025
23,UCCUGCUACGAGCUUGCAUAGUAUUUAGUUA,0.217 ± 0.026

# Same assay, conditions: auxiliary factor: none (no GTSF1)
row,Sequence,pre-steady-state target cleavage rate
1,UCCUGGUACAGGAAGCAUAGUAUUUAGUUA,0.00538 ± 0.0026
2,UCCUGGAUGUCGAACGUUAGUAUUUCGUUA,< 0.0001
3,UCCUGGAACAGCUAGCAAAGUAUUUAGUUA,0.00729 ± 0.002
4,UCCUGCUACAGUUUGCAUAGUAUUUAGUUA,0.0106 ± 0.0023
5,UCCUGGAAACAGCUUGCAUAGUAUUUAGUUA,0.0105 ± 0.0038
6,UCCUGGAUGAGCUUGCAUAGUAUUUAGUA,0.00747 ± 0.0025
7,UCCUGGAUCAGCUUGCAUUGUAUUUAGUUA,0.00955 ± 0.0024
8,UCCUGGAUGUGCUCUGCAUAGUAUUUAGUUA,0.0108 ± 0.0039
9,UCCUGGAUCAGCCUGCAUAGUAUUUAGUUA,0.0068 ± 0.0031
10,UCCUGCUACAGCUUGCAUAGUAUUAGUUA,0.0027 ± 0.0027
11,UCCUCCUACAGUUGCAUAGUAUUUAGUUA,0.00612 ± 0.0019
12,UCCUGCUUCAGCUUGCUUAGUAUUUAGUUA,0.00807 ± 0.0021
13,UCCUGGAUGUCGAUGGCAUAGUAUUUAGUUA,0.00792 ± 0.003
14,UCCUGGAUGAGUCUUGCAUAGUAUUUAGUUA,0.0093 ± 0.0029
15,UCCUGGAUGUGCAUGCAUAGUAAUUAGUUA,0.00833 ± 0.002
16,UCCUGCUACAGCUUGCAUUGUAUUUACUUA,0.00348 ± 0.0023
17,UCCUGGAACAGCUUCGAUAGUAUUUACAAA,< 0.0001
18,UCCUGCUACGAGCUUGCAUAGUAUUUAGUUA,0.00594 ± 0.0032
